Source: PubChem (Broad Institute)
aSyn 5UTR act: Activators via SNCA 5'UTR binding, MLPCN | alpha-synuclein 5'UTR reporter, activators screen | activity score, % (tested at 7.5 µM), hits read low | 7.1% of 300,000 active | AID 1814, 2009; in the data active means activity score below about -60%
Active calls of the source: *. These entries were drawn from the full list.

`Cc1ccc(-n2c(C)cc(/C=c3/sc4nc5ccccc5n4c3=O)c2C)cc1` gave aSyn 5UTR act 66.7.
`O=C1CSc2ccc(C(=O)NCCC3=CCCCC3)cc2N1` gave aSyn 5UTR act -103.6*.
`COc1ccc2[nH]c3c(NCc4ccco4)ncnc3c2c1` gave aSyn 5UTR act -112.6*.
For COc1ccc(NC(=O)Nc2ccc(N(C)C)cc2)cc1 the results were aSyn 5UTR act -124.4*.
Screening COc1cc(/C=N/Nc2nc3ccccc3[nH]2)ccc1O returned aSyn 5UTR act -270.3*.
Screening CCOc1ccc(C(=O)Cn2cnc3ccccc3c2=O)cc1 returned aSyn 5UTR act -94.1*.
`COc1ccc(NC(=O)C(=O)c2cn(CC(=O)N3CCCC3)c3ccccc23)cc1` gave aSyn 5UTR act 104.6.
Oc1[nH]c2ccc(Br)cc2c1N=Nc1ccc(C(F)(F)F)cn1 was read as aSyn 5UTR act -68.0*.
`Cn1nnc2cc(NC(=O)Nc3cccc(Cl)c3)ccc21` gave aSyn 5UTR act -150.7*.
For COc1cc(/C=N/NC(=O)c2nnn(-c3nonc3N)c2C(C)C)ccc1OCc1ccc(F)cc1 the results were aSyn 5UTR act -143.1*.
`COc1ccc(C)cc1NC(=O)c1nnn(Cc2cccc(C(F)(F)F)c2)c1N` gave aSyn 5UTR act 55.5.
CCN(C(=O)c1ccco1)c1nnc(-c2ccc(OC)cc2)s1 was read as aSyn 5UTR act -135.4*.
Cc1ccccc1OCC(=O)NC1CCCCCCC1 was read as aSyn 5UTR act -65.4*.
Screening Nc1c(C(=O)Nc2ccc3c(c2)OCCO3)nnn1Cc1cccc(Br)c1 returned aSyn 5UTR act -163.3*.
`CCC(=O)NC(c1ccc(C)cc1)c1ccc2cccnc2c1O` (stereo not drawn) gave aSyn 5UTR act 80.9.
COc1ccc(C(=O)Nn2c(SCC(=O)N3CCC(C)CC3)nc3ccccc3c2=O)cc1 was read as aSyn 5UTR act 82.8.
O=C(Nc1ccc2c(c1)OCO2)c1ccccc1 was read as aSyn 5UTR act -119.8*.
Screening O=C(Nc1ccccc1F)c1ccc(CSc2ccccc2)o1 returned aSyn 5UTR act -69.5*.
Screening Cc1cccc(-c2nc3ccccc3c(=O)[nH]2)c1 returned aSyn 5UTR act -110.7*.
`OC(COc1ccc(OCc2ccccc2)cc1)CN1CCCCC1` (stereo not drawn) gave aSyn 5UTR act -73.1*.
For Cc1ccc(O)c(-c2cc(-c3cccc(Br)c3)n[nH]2)c1 the results were aSyn 5UTR act -97.5*.
Screening Cc1ccnc(NC(=O)CNC(=O)c2sc3ccccc3c2Cl)c1 returned aSyn 5UTR act -215.6*.
For COc1cc(-c2noc(-c3cccs3)n2)cc(OC)c1OC the results were aSyn 5UTR act -94.6*.
Screening Cc1[nH]n(-c2ccccc2)c(=O)c1N=Nc1cccc(Cl)c1 returned aSyn 5UTR act -202.1*.
For Cc1ccn2cc(-c3cccc(NC(=O)c4ccccc4)c3)nc2c1 the results were aSyn 5UTR act -81.9*.
`COc1cccc(NC(=O)Nc2ccccc2Br)c1` gave aSyn 5UTR act -120.5*.
`COc1ccc(Nc2cnn(-c3nc4ccccc4s3)c(=O)c2Cl)cc1` gave aSyn 5UTR act -138.8*.
`CCCCCOC(=O)c1[nH]c2c(c1C)C(=O)C(C(=O)OC)C(C)C2` (stereo not drawn) gave aSyn 5UTR act -73.2*.
`CN1CCCN(C(=O)/C=C/c2ccc(Cl)cc2Cl)CC1` gave aSyn 5UTR act -62.1*.
For Cc1ccc2nc(-c3ccc(NC(=O)CSc4ccccc4)cc3)[nH]c2c1 the results were aSyn 5UTR act -97.7*.
`Clc1ccsc1-c1ccc2ccccc2n1` gave aSyn 5UTR act -113.3*.
CCOCC(=O)Nc1nc2ccc(OC)cc2s1 was read as aSyn 5UTR act -88.9*.
`Nc1c(C(=O)Nc2ccc3c(c2)OCCO3)nnn1Cc1ccccc1Cl` gave aSyn 5UTR act -205.0*.
Screening CCCCCCCn1ccc(=N)cc1 returned aSyn 5UTR act 56.3.
CCn1c(C)cc(C=C2C(=O)c3ccccc3C2=O)c1C was read as aSyn 5UTR act -92.3*.
Screening Nc1cc(-c2ccc(Br)cc2)[nH]n1 returned aSyn 5UTR act -89.9*.
OCCN=C1CCCc2c1[nH]c1ccc(Br)cc21 was read as aSyn 5UTR act 62.2.
For C/C(=N\NC(=O)c1sccc1-n1cccc1)c1cccs1 the results were aSyn 5UTR act -80.3*.
`Cc1ccc2c(COC(=O)c3ccccc3Br)cc(=O)oc2c1` gave aSyn 5UTR act -179.1*.
Screening Clc1nnc(NN=C2CCCC2)c2ccccc12 returned aSyn 5UTR act -193.6*.
Screening CN(C)c1ccc(CCc2ccc(N)cc2)cc1 returned aSyn 5UTR act 84.1.
Screening CC(=O)c1sc(NC(=O)c2ccco2)nc1-c1ccccc1 returned aSyn 5UTR act -115.0*.
O=C(Nc1ccc(N2CCCC2)cc1)c1cc2ccccc2o1 was read as aSyn 5UTR act -131.1*.
Screening O=C(Nc1nc2ccc(S(=O)(=O)N3CCCC3)cc2s1)C1CCCCC1 returned aSyn 5UTR act 72.5.
`Cc1csc(=N)n1-c1ccc(Cl)cc1` gave aSyn 5UTR act -144.5*.
Screening CCc1nnc(NC(=O)C23CC4CC(CC(C4)C2)C3)s1 returned aSyn 5UTR act -252.9*.
`O=C(/C=C/c1c[nH]c2ccccc12)c1cccc2ccccc12` gave aSyn 5UTR act -94.7*.
For O=C(Nc1ccc2c(c1)OCCO2)c1cc2sccc2n1Cc1ccc(F)cc1 the results were aSyn 5UTR act -109.7*.
Screening COc1ccc(-c2ccc(-c3nnn(CC(=O)N4CCOCC4)n3)cc2)cc1 returned aSyn 5UTR act -166.1*.
`C/C(=C\C(=O)Nc1cc(C)on1)c1ccccc1` gave aSyn 5UTR act -110.2*.
For CCOC(=O)c1cn(-c2c(Cl)cccc2Cl)c2cc(Cl)c([N+](=O)[O-])cc2c1=O the results were aSyn 5UTR act -89.6*.
`Cc1ccc2oc(-c3ccc(NC(=O)CC(C)C)cc3)nc2c1` gave aSyn 5UTR act -76.6*.
For Cc1[nH]c2ccccc2c1-c1nc2ccccc2[nH]c1=O the results were aSyn 5UTR act -62.8*.
Screening O=C(NC(=S)Nc1cccc(Cl)c1N1CCCC1)c1ccc(-c2cccc([N+](=O)[O-])c2)o1 returned aSyn 5UTR act -62.6*.
COc1ccc(-c2cnnc(N/N=C/c3ccc(O)c(OC)c3)n2)cc1 was read as aSyn 5UTR act -95.1*.
For C=CCN=Cc1sc2ccc(OCC)cc2c1O the results were aSyn 5UTR act -115.3*.
For C#CCNC(=O)/C=C/c1ccc(OC)cc1 the results were aSyn 5UTR act -75.0*.
N#C/C(=N\Nc1cccc(C(F)(F)F)c1)C(=O)c1ccsc1 was read as aSyn 5UTR act -108.7*.
For Cc1ccc(C(=O)N/N=C/C2=Cc3ccccc3OC2C)cc1 (stereo not drawn) the results were aSyn 5UTR act -70.9*.
`O=C(Nc1ccccc1Cl)c1ccccc1` gave aSyn 5UTR act -86.8*.
`CC(C)CC1NC(=O)N(CC(=O)c2ccc3c(c2)OCCO3)C1=O` (stereo not drawn) gave aSyn 5UTR act -115.2*.
CCC/C(=N/NC(=O)c1ccc2c(c1)OCO2)c1cccs1 was read as aSyn 5UTR act -69.3*.
For CC(C)C(OC(=O)c1ccccc1)c1nccc2ccccc12 (stereo not drawn) the results were aSyn 5UTR act -115.9*.
For Cc1cccc(NC(=O)c2c(C)nn(-c3ccccc3)c2Cl)c1 the results were aSyn 5UTR act -96.5*.
Screening O=C(CNC(=S)NC(=O)c1cccs1)c1ccccc1 returned aSyn 5UTR act -74.3*.
